Bioassay records from PubChem BioAssay.
The list is not random: actives were taken first. Their share in the collection is about 3.1%.
HSP90 refold inh = HSP90 refolding inhibition in rabbit reticulocyte lysate | luciferase refolding luminescence, 3 h | inhibition, % at 5.6 µM | hit rate 0.91% among 290,000 | AID 1789;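 active = inhibition above the screen-wide mean plus 3 SD, computed separately per campaign, cut at about 16% in these data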;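 note: inhibitors lower the luminescence because luciferase stays unfolded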
HIF activator = HIF pathway transcriptional activation; U2OS HRE-luciferase reporter, luminescence; normalized: DMSO 0%, desferrioxamine 100%; activation, % at 7.5 µM (by protocol); hit rate 0.32% among 300,000; AID 1910;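 active = mean activation of at least 10% of the iron chelator positive control signal, with at least half of replicates also reaching 10%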
HSF-1 act = increases HSF-1 driven luciferase reporter signal; AID 504408; hit rate 1.7% among 300,000; NIH3T3-HGL HSF-1 luciferase reporter, MG132, 8 h; 100% = twice DMSO control signal; activation, % at 9 µM;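 active = mean replicate activation of at least 50% with a set share of replicates each reaching 50%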
ARNT TACC3 PPI = ARNT/TACC3 interaction disruption; AlphaScreen His-ARNT PAS-B/GST-TACC3 binding, luminescence; TACC3 fragment carries E629A point mutation; Q9Y6A5; hit rate 0.66% among 390,000; inhibition, % at 9.99 µM;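 active = mean inhibition of replicates at least 50% and at least half of replicates each reaching 50%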
HSF1 inhib = HSF1 inhibition. NIH3T3-HGL HSE-luciferase, MG132-induced, luminescence 8 h; stronger effect = lower value. activity change, negative = inhibition, % at 7.5 µM (by protocol). hit rate 0.77% among 300,000. AID 2098;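 active = more than half of replicate wells show activity change below -50%, luminescence cut by over half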;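 note: luciferase reports HSF-1 transcriptional activity via heat shock element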
Each line names hits and unclear results; the compound was inactive in the other large screens.

Cn1c(CN2CCN(c3ccc(Cl)cc3)CC2)nc2ccccc21	HSF-1 act 64
COc1cc(NCc2ccccc2O)c2ncccc2c1	HSF-1 act inconclusive
COc1ccc(C(=O)/C(=C\c2ccco2)N2C=CC=CC2=C(C#N)C#N)cc1	HSF-1 act inconclusive
Nc1nc2ccccc2n1/N=C/c1cccnc1	none
C[C@@H]1CN([C@@H](C)CO)S(=O)(=O)c2ccc(-c3ccccc3)cc2O[C@@H]1CN(C)C(=O)Cc1ccccc1	none (no result: HSP90 refold inh, HIF activator, HSF-1 act, HSF1 inhib)
CCOC(=O)COc1ccc2ccccc2c1/C=C/[N+](=O)[O-]	HSF-1 act 177
N/C(=N\OC(=O)/C=C/c1ccccc1Cl)c1cccnc1	HSF-1 act 57 (no result: ARNT TACC3 PPI)
COc1cc(/C=C(/C(=O)c2cccs2)c2nc3ccccc3[nH]2)cc(OC)c1O	HSF-1 act 351
C/C(=N\NC(=O)C1COc2ccccc2O1)c1ccccn1 (stereo not given)	ARNT TACC3 PPI 64
O=C(CSc1nc(C2CCCCC2)nc2ccccc12)NCc1ccco1	HSF-1 act 59.3
CCCNC(=O)Nc1ccc2c(c1)C(=O)N(C)[C@H]1CC[C@H](CC(=O)NC3CCC3)O[C@@H]1CO2	none (no result: HSP90 refold inh, HIF activator, HSF-1 act, HSF1 inhib)
CN1N=C2c3ccccc3CCC2C1c1ccc(C(F)(F)F)cc1 (stereo not given)	HSF1 inhib -58 (no result: ARNT TACC3 PPI)
Cc1ccc(/C=N/NC(=O)c2c(-c3ccccc3)noc2C)c(O)c1	HIF activator 17.8, ARNT TACC3 PPI 46.8
Brc1ccc2nc(N3CCN(c4ccccc4)CC3)sc2c1	HSF-1 act 73
C[C@@H]1CCCCO[C@@H](CN(C)S(=O)(=O)c2cccs2)[C@@H](C)CN([C@@H](C)CO)C(=O)c2cc(NC(=O)c3ccccc3)ccc2O1	none (no result: HSP90 refold inh, HIF activator, HSF-1 act, HSF1 inhib)
CC(Nc1cccc2ccccc12)C(=O)N/N=C/c1ccccn1 (stereo not given)	ARNT TACC3 PPI 67 (no result: HIF activator)
CCC[C@H](CN[C@@H](CNC)[C@H](C)O)NCCc1ccc(OC)cc1	none
O=C(O)C[C@H]1CC[C@@H](NC(=O)Nc2ccccc2)[C@@H](CO)O1	none (no result: HSP90 refold inh, HIF activator, HSF-1 act, HSF1 inhib)
CC(=O)c1ccc(NC(=O)C(C)n2nc(-c3ccccc3)c3cc(Cl)ccc32)cc1 (stereo not given)	HSF1 inhib -66.8 (no result: HIF activator)
O=C(CCl)NC(Cc1ccccc1)c1ccccc1 (stereo not given)	HSF1 inhib -85
CCCCCn1c(SCc2cccc(C)c2)nc2c1c(=O)[nH]c(=O)n2C	HSF-1 act 60 (no result: HSP90 refold inh)
CCCC#Cc1ccc([C@H]2[C@@H](CO)N3CCCCN(C(=O)NC4CCCC4)C[C@H]23)cc1	none (no result: HSP90 refold inh, HIF activator, HSF-1 act, HSF1 inhib)
Cc1ccc(N(C(=O)c2csnn2)C(C(=O)NC2CCCC2)c2ccncc2)c(C)c1 (stereo not given)	HSF-1 act 61
COCCn1c(C)cc(C(=O)COC(=O)c2ccc(Br)o2)c1C	HSF1 inhib inconclusive
CCc1nn(CC(=O)N2CCC(C(N)=O)CC2)c(=O)c2cc3occc3n12	HSF1 inhib -67
CN(C(=O)CCNC(=O)Cn1cnc2ccccc2c1=O)c1ccc(F)cc1	none
CN1C(=O)c2cc(NC(=O)c3ccc(F)c(F)c3)ccc2OC[C@@H]2O[C@@H](CC(=O)N3CCOCC3)CC[C@H]21	none (no result: HSP90 refold inh, HIF activator, HSF-1 act, HSF1 inhib)
O=[N+]([O-])c1ccc2oc(C3CCCCC3)nc2c1	none
COc1ccc(CCn2c(-c3ccco3)nc3ccccc3c2=O)cc1OC	none
O=C(CSc1ccc2nnc(-c3ccncc3)n2n1)Nc1ccc2c(c1)OCO2	none
CCc1ccc(N(C(=O)c2snc(C(N)=O)c2N)C(C(=O)NC2CCCC2)c2ccco2)cc1 (stereo not given)	none
O=C(N[C@@H]1CC[C@@H](CCNS(=O)(=O)Cc2ccccc2)O[C@H]1CO)c1cnccn1	none (no result: HSP90 refold inh, HIF activator, HSF-1 act, HSF1 inhib)
COc1cc(C)c(S(=O)(=O)N2CCN=C2c2ccccc2)cc1C	HSF-1 act 56.1
Cc1cc(C)c(N(C(=O)c2csnn2)C(C(=O)NC2CCCC2)c2ccncc2)c(C)c1 (stereo not given)	HSF1 inhib -76
N=C1S/C(=C\c2ccco2)C(=O)N1c1nccs1	HSF-1 act 98
CCCn1c(SCc2ccccc2)nc2c1c(=O)[nH]c(=O)n2C	none
Cc1ccc(-c2csc(NC(=O)c3ccc([N+](=O)[O-])o3)n2)cc1	HSF-1 act 65
C[C@H]1CN([C@@H](C)CO)C(=O)c2cc(C#CC3CCCC3)cnc2O[C@H]1CN(C)C(=O)Nc1ccccc1	none (no result: HSP90 refold inh, HIF activator, HSF-1 act, HSF1 inhib)
COc1ccc(/C=C2\SC(=O)N(CCNC(=O)CN3C(=O)NC4(CCCC4)C3=O)C2=O)cc1	none (no result: HSP90 refold inh)
CCOC(=O)c1cn2c(C)cccc2n1	none
